Bioassay records as filed in PubChem BioAssay.
TPT1 inhibitor: inhibitors of Candida albicans tRNA 2'-phosphotransferase TPT1; recombinant caTPT1, FP RNA substrate dephosphorylation; actives 0.81% (n = 300,000); inhibition, % at 5 µM; AID 1962;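 active = inhibition above the mean of all tested compounds plus 3 SD, set per screening campaign, cut at about 24% in these data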
Rpn11 block: Rpn11 (human) deubiquitinase inhibition; O00487; inhibition, % at 20 µM; AID 588493; human 26S proteasome, Ub4-pepOG fluorescence polarization; 20S core pre-blocked with epoxomicin; actives 0.59% (n = 360,000);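 active = inhibition at 20 µM, scaled to each plate's controls, above about 33%, limit read from the data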
Target sequence (O00487 whole entry, looked up): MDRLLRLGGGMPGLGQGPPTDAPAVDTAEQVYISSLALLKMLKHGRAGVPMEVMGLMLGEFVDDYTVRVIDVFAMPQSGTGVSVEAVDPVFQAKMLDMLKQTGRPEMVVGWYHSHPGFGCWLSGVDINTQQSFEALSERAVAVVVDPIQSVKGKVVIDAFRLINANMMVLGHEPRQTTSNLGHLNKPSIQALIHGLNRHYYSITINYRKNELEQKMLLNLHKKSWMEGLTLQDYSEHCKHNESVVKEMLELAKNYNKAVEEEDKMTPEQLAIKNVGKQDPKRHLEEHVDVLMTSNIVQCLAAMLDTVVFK
ZTA DNA inh: ZTA (EBV) inhibition in EBNA-1 counter-screen. P03206. actives 0.15% (n = 320,000). AID 2234. inhibition, % at 11 µM. ZTA-DNA binding, fluorescence polarization; in the data active = inhibition above about 33%
Target sequence (P03206 whole entry, looked up): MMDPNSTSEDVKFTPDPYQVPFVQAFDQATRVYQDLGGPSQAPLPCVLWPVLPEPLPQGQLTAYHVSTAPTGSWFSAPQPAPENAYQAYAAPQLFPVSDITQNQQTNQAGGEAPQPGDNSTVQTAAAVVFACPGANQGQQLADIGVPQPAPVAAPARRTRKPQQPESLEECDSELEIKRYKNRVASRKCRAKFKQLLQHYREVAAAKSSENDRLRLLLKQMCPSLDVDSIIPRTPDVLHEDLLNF
dFosB act: mouse delta FosB homodimer activation. purified delta FosB, TAMRA-CDK5 oligo fluorescence polarization; percent of positive-control signal above neutral wells. actives 0.99% (n = 340,000). activation, % at 25 µM;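 active = mean activation above about 17%, with every replicate also reaching it, limit read from the data, passing the limit was not always enough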
NR3A LBD binder: modulates the human NR3A ligand-binding domain; NR3A LBD differential scanning fluorimetry, Tm shift; 0% = protein alone, 100% = glycine-bound protein; Tm shift relative to glycine control, % at 25 µM; actives 2.5% (n = 340,000);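 active = melting temperature shift of at least 10% of the positive control shift, at one fixed dose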
EBNA-1 inh: blocks EBNA-1 binding to DNA. EBNA-1 DNA binding, fluorescence polarization. inhibition, % at 14.8 µM. actives 0.34% (n = 300,000). AID 1950; in the data active = inhibition above about 28%
A number is an active result; i = inactive; nt = no result given. Hits are enriched below; roughly 4.5% of the tested compounds scored in any of these assays.

SMILES | TPT1 inhibitor | Rpn11 block | ZTA DNA inh | dFosB act | NR3A LBD binder | EBNA-1 inh
O=C(Nc1cccnc1)c1cc(-c2ccc(Cl)cc2)on1 | i | i | i | i | i | i
CN(C)c1oc(-c2ccc(OCc3ccc(Cl)cc3)cc2)nc1C#N | i | i | i | i | 29 | i
N#CC1=CC2CN(Cc3ccccc3)C1C1C(=O)N(c3ccccc3)C(=O)C21 (stereo unspecified) | nt | i | nt | i | i | nt
Cc1ccc(NC(=O)COC(=O)c2ccc3ncsc3c2)c(C)c1 | nt | i | nt | nt | nt | nt
Cc1[nH]nc2c1C(c1ccsc1C)C(C#N)=C(N)O2 (stereo unspecified) | i | i | i | i | i | i
Cc1ccc(C(=O)Nc2ccc(NC(=O)c3cccs3)cc2)cc1[N+](=O)[O-] | i | i | i | i | 29.5 | i
CCOC(=O)c1[nH]c2ccc(OC)cc2c1NC(=S)N1CCN(c2cccc(C)c2C)CC1 | i | i | i | i | 11.9 | i
CC(C)Oc1ccc(C(=O)Nc2ccc(N3CCCC3)cc2)cc1 | i | i | i | i | i | i
O=C(O)c1sccc1S(=O)(=O)N1CCOCC1 | nt | i | i | i | 11 | nt
COc1ccccc1NS(=O)(=O)c1cc(NC(=O)Nc2ccccc2)ccc1N1CCCCC1 | i | i | i | i | 19.5 | i
COCCNC(=O)C1CCCN(C(=O)/C=C/c2ccccc2)CC1 (stereo unspecified) | nt | i | nt | nt | nt | nt
N#C/C(=C\c1cccnc1)c1nc2c(s1)CCCC2 | i | i | i | i | i | i
CC(=O)c1cccc(CN2CCC(n3nccc3NC(=O)CCc3ccccc3)CC2)c1 | i | i | i | i | 15 | i
Cc1ccccc1C(=O)Nc1ccc(C(=O)N/N=C/c2ccc(O)c(Br)c2)cc1 | i | i | i | i | 28 | i
COc1cc(/C=N/NC(=O)c2cc(-c3cccc(OC(C)C)c3)nc3ccccc23)ccc1O | i | i | i | i | 11 | i
CC(=O)NC(c1ccccc1)c1nc(-c2ccccc2)cs1 (stereo unspecified) | nt | i | nt | nt | nt | nt
CCCC(=O)NC(=S)Nc1ccc(C(C)=O)cc1 | i | i | i | i | i | i
O=C1/C(=C\c2cc(Cl)c(O)c(Cl)c2)SC(=S)N1Cc1ccccc1 | nt | nt | nt | i | i | nt
CCCCCc1cc(=O)c2ccccc2o1 | nt | i | nt | i | 53.0 | nt
COc1ccc(C2CC(c3ccc(F)cc3)=NN2c2ccccc2)cc1OC (stereo unspecified) | i | 42.4 | i | i | i | i
CCN(CC)S(=O)(=O)c1ccc2oc(C(=O)NCCN3CCOCC3)c(C)c2c1 | i | i | i | i | 58.1 | i
O=C(N1CCCCC1)C12CC3CC(C1)CC(C(=O)N1CCCCC1)(C3)C2 | i | i | i | i | 21.1 | i
CCOC(=O)c1sc(Nc2nc3c(F)cccc3s2)cc1C | i | i | i | i | 29 | i
CCCN1C(=O)/C(=C/c2nc3ccccc3c(=O)[nH]2)c2ccccc21 | i | i | i | i | 25 | i
COc1ccc(-c2nc(NC(=O)c3ccc(OCC(=O)Nc4ccc(F)cc4)c(OC)c3)sc2C)cc1 | i | i | i | i | 11 | i
SMILES | TPT1 inhibitor | Rpn11 block | ZTA DNA inh | dFosB act | NR3A LBD binder | EBNA-1 inh
Cc1ccc(-c2cc(C(=O)N/N=C/c3c[nH]c4ccccc34)n[nH]2)o1 | i | i | i | i | 28 | i
O=C(CN1C(=O)c2ccccc2C1=O)NCC(=O)OCC(=O)c1ccc(Cl)cc1 | i | i | i | i | i | i
Fc1ccc2[nH]c3c(N4CCc5ccccc5C4)ncnc3c2c1 | i | i | i | nt | 23 | i
CCOC(=O)c1ccc(NC(=O)CSc2nnc(NC(=O)c3ccc(S(=O)(=O)N4CCOCC4)cc3)s2)cc1 | i | i | i | i | 37 | i
O=C(NC(=S)Nc1ccc(NC(=O)c2cccs2)cc1)c1cc2ccccc2o1 | i | i | i | i | 29.3 | 68.6
CN(C)c1nc(NCc2ccccc2)nc(N/N=C/c2ccc(Br)cc2)n1 | i | i | i | i | i | i
CCN(CC)S(=O)(=O)c1ccc(S(=O)(=O)N2CCCC(C(=O)NC3CC3)C2)cc1 (stereo unspecified) | i | i | i | i | i | i
O=C(Nc1ccc(N2CCCC2)cc1)C(c1ccccc1)c1ccccc1 | i | i | i | 76.8 | i | i
CCOC(=O)c1sc(Nc2nc3c(OC)cccc3s2)nc1C | i | i | i | i | nt | i
CC(=O)Nc1ccc(S(=O)(=O)N(C)CC(=O)OCC(=O)N2CCCC2=O)cc1 | i | i | i | i | 17 | i
CN(C(=O)COC(=O)CCC1CCCCC1)c1c(N)n(Cc2ccccc2)c(=O)[nH]c1=O | i | i | i | i | i | i
O=C(CCCC(=O)Nc1ccc(Br)cc1)N/N=C/c1ccccc1 | i | i | i | i | 10 | i
CC(=O)c1cccc(Nc2nc(-c3ccccc3)cs2)c1 | i | i | i | i | 32 | i
CC(=O)Nc1sc(N/N=C\c2ccc(O)cc2)nc1-c1cccs1 | i | i | i | i | i | i
CCN(CC)CCNc1ccc(CO)c2oc3cc(Cl)ccc3c(=O)c12 | nt | i | nt | nt | nt | nt
C=CCn1c(=O)/c(=C\c2ccccn2)s/c1=C(/C#N)C(=O)NCC1CCCO1 (stereo unspecified) | i | nt | i | i | i | i
CC(=O)Nc1ccc(/C=C/c2noc(-c3ccccc3O)n2)cc1 | i | i | i | i | 12 | i
COc1ccc(NC(=O)c2ccc(-c3ccc(C(C)=O)cc3)o2)cn1 | nt | i | i | i | 27 | nt
CC(CC(=O)c1ccccc1)=NCCCN=C(C)CC(=O)c1ccccc1 | nt | i | nt | nt | nt | nt
COc1ccc(S(=O)(=O)N2CCCCC2)cc1NC(=O)Cn1c(=O)cnc2ccccc21 | i | i | i | i | 12 | i
O=C(C1=C(O)C(=O)N(c2ncccn2)C1c1ccc(Cl)cc1)c1ccco1 (stereo unspecified) | i | i | i | i | i | i
CCOc1ccc(OCC)c(NC(=O)CN2CCN(C(=O)c3ccco3)CC2)c1 | i | i | i | i | i | i
O=C(NCc1cc(F)ccc1F)C1CCC(=O)N(C2CCCCCC2)C1 (stereo unspecified) | i | i | i | i | i | i
CCS(=O)(=O)C1=NN2C(=N)/C(=C\c3ccc(OCCOc4cccc(OC)c4)c(OC)c3)C(=O)N=C2S1 | i | i | i | i | 14.7 | i
CCOC(=O)C1CCN(C(=O)CN2C(=O)c3ccccc3S2(=O)=O)CC1 | i | i | i | i | 18 | i
Cc1cc(C)c2c(=O)n(CC(=O)NCCCN3CCN(c4ccccc4F)CC3)sc2n1 | i | nt | i | nt | i | i
O=C(COc1ccc(-c2nnco2)cc1)Nc1c(Cl)cccc1C(F)(F)F | i | i | i | i | i | i
